The results in this text go back to PubChem BioAssay (NCI).

“And” between values parts separate entries of the source, which are not always exact repeats. Equal values may be shown once. This is part of a sample that, as a whole, favours compounds with a hit. Of some 83,000 tested, about 20% had one in any assay.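 Activity criterion: percent growth below 10, measured after cells in 96-well plates were exposed to a single compound concentration for 48 hours.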 The source made the active and inactive calls.

Experiment in all cases: NCI-60 one-dose screen, 48 h (100 = growth as untreated, 0 = no growth, -100 = all killed)
Common to all, as to details: 10 µM unless noted

Test [1] relates to NCI-H23 lung.
Test [2] has as its system NCI-H226 lung.
Test [3] concerns NCI-H322M lung.
Test [4] relates to HOP-62 NSCLC.
Test [5] concerns HOP-92 NSCLC.
The subject of test [6] is NCI-H522 lung.
Test [7] deals with A549/ATCC NSCLC.
The subject of test [8] is 786-0 renal.
The subject of test [9] is COLO 205 colon.
The test system of test [10] is DU-145 prostate.
The test system of test [11] is K-562 leukemia.
Test [12] concerns MALME-3M melanoma.
Test [13] has as its system MDA-MB-231 breast.
The subject of test [14] is RXF 393 renal.
Test [15] relates to SF-268 CNS.
Test [16] relates to SF-295 CNS.
Test [17] deals with SF-539 CNS.
The test system of test [18] is UACC-257 melanoma.
The test system of test [19] is M14 melanoma.
In test [20] the test system is NCI-H460 lung.

Take `C[C@]12CC[C@H](O)C[C@@H]1CC[C@@H]1[C@@H]2CC[C@]2(C)OC(=O)CC[C@@H]12`: the growth in test [1] is 108% (inactive); in test [2], 102% (inactive); in test [3] it was 87.2% (inactive); in test [4], 97.3% (inactive); in test [5], 91.1% (inactive); in test [6], 81.2% (inactive). For the same compound, the growth is 72.8% (inactive) in [7]; 88.7% (inactive) in test [8]; 72.5% (inactive) in test [9]; 107% (inactive) in test [10]; 118% (inactive) in test [11]; 82.7% (inactive) in test [12]. For the same compound, the growth was 91.1% (inactive) in [13]; 117% (inactive) in test [14]; 98.7% (inactive) in test [15]; 93.9% (inactive) in test [16]; 95.9% (inactive) in [17]; 73.7% (inactive) in test [18]. For the same compound, in test [19], the growth was 100% (inactive).

As to `C/C=C(/C)C(=O)O[C@H]1CC[C@@]2(C)[C@@H]3CC[C@H]4[C@]5(O)C[C@H](O)[C@@]6(O)[C@@H](CN7C[C@@H](C)CC[C@H]7[C@@]6(C)O)[C@]5(O)C[C@@]42O[C@@]13O`, the growth in test [1] is 106% (inactive); in [2], 102% (inactive); in test [3], 97.9% (inactive); in test [4] it was -56.5% (active); in test [7] it was 94% (inactive); in [8] it was 89.9% (inactive). In addition, the growth in [9] was 118% (inactive); in [10] it was 138% (inactive); in test [11], 136% (inactive); in [12] it was 92.7% (inactive); in test [13] it was 130% (inactive); in test [14], 108% (inactive). The growth in test [15] was 116% (inactive); in test [16], 100% (inactive); in [17] it was 111% (inactive); in test [18], 102% (inactive); in [19] it was 102% (inactive).

Take `N#Cc1ccc(Cl)cc1`: the growth in test [1] was 111% (inactive); in test [2], 109% (inactive); in [3] it was 119% (inactive); in test [4] it was 105% (inactive); in [7], 103% (inactive); in [8], 108% (inactive). Moreover, the growth in test [9] was 117% (inactive); in [10], 117% (inactive); in test [11], 99.4% (inactive); in test [12] it was 115% (inactive); in [13], 108% (inactive); in [14], 120% (inactive). The growth in [15] was 108% (inactive); in test [16], 113% (inactive); in test [17], 108% (inactive); in test [18], 104% (inactive); in [19] it was 106% (inactive).

With `C[Se]/C=C1/C(=O)N(c2c(Cl)cccc2Cl)c2ccccc21`, the growth in test [1] is 39% (inactive); in test [2], 10.9% (inactive); in test [3], 37.5% (inactive); in [4], 22% (inactive); in [5], 15.7% (inactive); in [6] it was 21.1% (inactive). The growth is 7.85% (active) in [7]; 51.1% (inactive) in test [8]; 38.9% (inactive) in test [9]; 43.9% (inactive) in test [10]; 20.3% (inactive) in test [11]; 37.4% (inactive) in [12]. Besides, the growth in test [13] was 31.1% (inactive); in [14], 19.4% (inactive); in test [15], 8.58% (active); in test [16] it was 38% (inactive); in test [17], 0.963% (active); in test [18], -4.62% (active). Further, in test [19], the growth is 20.4% (inactive).

In the case of `CCCCn1c(=O)c(C(=O)NCc2ccccc2Cl)c(O)c2ccccc21`, the growth is 54.1% (inactive) in test [1]; 63% (inactive) in test [2]; 76.9% (inactive) in test [4]; 67.6% (inactive) in test [20]; 66.9% (inactive) in [5]; 73.4% (inactive) in test [6]. For the same compound, the growth was 58% (inactive) in test [7]; 52.2% (inactive) in test [8]; 92.8% (inactive) in test [9]; 84.6% (inactive) in [10]; 42.3% (inactive) in [11]; 98% (inactive) in [12]. Moreover, the growth in test [13] was 88.7% (inactive); in test [14], 87.7% (inactive); in test [15] it was 80.8% (inactive); in [16], 51.8% (inactive); in [17] it was 97.4% (inactive); in [18], 80.9% (inactive). Also, in test [19], the growth is 59.4% (inactive).

As for `O=C(CCCN1CCC2(CC1)C(=O)NCN2c1ccccc1)c1ccc(F)cc1`, the growth is 95.1% (inactive) and 49.3% (inactive) in test [1]; 117% (inactive) and 102% (inactive) in test [2]; 97.5% (inactive) and 81.5% (inactive) in test [3]; 79.1% (inactive) and -10.2% (active) in test [4]; 96.7% (inactive) and 67.2% (inactive) in test [5]; 108% (inactive) and 80.4% (inactive) in [6]. The growth in test [7] is 103% (inactive) and 89.3% (inactive); in test [8] it was 101% (inactive) and 88.3% (inactive); in test [9] it was 34.3% (inactive) and -64.9% (active); in test [10], 79% (inactive) and 34% (inactive); in [11], 86% (inactive) and 85.1% (inactive); in [12] it was 96.1% (inactive) and 92.9% (inactive). The growth is 103% (inactive) and 74.2% (inactive) in test [13]; 116% (inactive) and 105% (inactive) in [14]; 91.1% (inactive) and 62.8% (inactive) in [15]; 96.3% (inactive) and 63.4% (inactive) in test [16]; 124% (inactive) and 62.6% (inactive) in test [17]; 33.6% (inactive) and 21.6% (inactive) in test [18]. For the same compound, the growth in test [19] was 80.8% (inactive) and 54% (inactive).

Regarding `Nc1ccc(P(=O)(O)O)cc1`, the growth in [1] is 101% (inactive) and 96.7% (inactive); in test [2] it was 102% (inactive) and 100% (inactive); in test [3], 104% (inactive) and 99.3% (inactive); in test [5] it was 95.3% (inactive) and 90.3% (inactive); in test [6], 111% (inactive) and 88.8% (inactive); in test [7] it was 102% (inactive) and 94.4% (inactive). Moreover, the growth in test [8] is 113% (inactive) and 91.2% (inactive); in test [9], 111% (inactive) and 105% (inactive); in test [10], 119% (inactive) and 107% (inactive); in test [11] it was 110% (inactive) and 104% (inactive); in test [12], 101% (inactive) and 95.7% (inactive); in [13], 114% (inactive) and 103% (inactive). The growth in [14] is 117% (inactive) and 102% (inactive); in test [15], 113% (inactive) and 107% (inactive); in [16], 99.5% (inactive) and 93.4% (inactive); in test [17] it was 88.6% (inactive) and 100% (inactive); in test [18] it was 104% (inactive) and 99.2% (inactive); in test [19], 121% (inactive) and 100% (inactive).
